Most compounds without a hit are left out; they make up all but 9.5% or so of the library.
RE007 growth inh = less growth of the S. pombe RE007 Vpr strain. AID 651644. actives 0.21% (n = 360,000). S. pombe RE007 Vpr strain, BacTiter-Glo ATP luminescence, 24 h. Potency, µM (top dose mostly 92.2 µM), for the others: at the top dose activity change, negative = less growth, hits mostly inhibitors; active means well fitted falling curve with a large enough effect; inconclusive means small, poorly fitted or top-dose-only effect; inactive means no such curve, though single readings can be large or run the other way; further: on the % scale 0 is the no-effect control and ±100 the full control effect; nearly all actives have a fitted effect of over 50% in size
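Fission yeast RE007 carrying one integrated HIV-1 vpr copy, seeded at OD 0.01 in PMG+AL medium with 23 nL pinned compound. Grown 24 h at 30 degrees; viability read by BacTiter-Glo luminescence after 5 min.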
Pf growth 48h = inhibits P. falciparum growth in the first generation, 48 h. P. falciparum luciferase growth in erythrocytes, 48 h. Potency, µM (titrated, usually from 28.7 µM), for the others: top-dose activity change, negative = inhibition, usual class: inhibitors. actives 5.9% (n = 310,000); active means well fitted inhibition curve with a large enough effect; inconclusive means small, poorly fitted or top-dose-only effect, or another doubt; inactive means no such curve, though single readings can be large or run the other way; further: on the % scale 0 is the no-effect control and ±100 the full control effect
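Luminescence readout; reporter = integrated firefly luciferase in P. falciparum. RBC culture at 2% hematocrit, 0.1% parasitemia final, 37 C/5% CO2; decreased signal taken as growth inhibition.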
Pf growth 96h = P. falciparum growth inhibition at 96 hours; Potency, µM (titrated, usually from 28.7 µM), for inactives: at the highest dose activity change, negative = inhibition, most hits filed as inhibitors; actives 6.9% (n = 320,000); P. falciparum luciferase reporter growth, 96 h; active means well fitted inhibition curve with a large enough effect; inconclusive means small, poorly fitted or top-dose-only effect, or another doubt; inactive means no such curve, though single readings can be large or run the other way; further: on the % scale 0 is the no-effect control and ±100 the full control effect
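Infected RBCs, 2% Hct / 0.05% parasitemia final; luciferase-reporter P. falciparum; cpd 96 h, 37 C, 5% CO2; luciferase detection reagent; luminescence.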
SARS PLpro yeast = inhibitors of SARS-CoV papain-like protease in yeast | S. cerevisiae expressing SARS-CoV PLpro, growth rescue | actives 0.19% (n = 330,000) | Potency, µM (series often up to 32.9 µM), inactives show at the top dose activity, positive = growth rescue, actives largely listed as activators; further: 0% is about no effect; nearly all actives have a fitted effect of over 55% in size
NS1 function inh = blocks influenza NS1 protein function; Potency, µM (titrated, usually from 46.1 µM), without a hit: at the top dose activity, positive = more growth; actives 0.4% (n = 270,000); AID 2326; further: actives are rising curves; nearly all actives have a fitted effect of over 50% in size
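In this qHTS, NS1 from influenza A is expressed in budding yeast, where it slows growth. Cells are switched from glucose to 2% galactose medium (pH 6.0, -URA), treated with compound, and growth recovery is read at OD600.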
Active calls of the source: *; ? = inconclusive; . = not tested or not shown; [ ] = another dose, or the depositor's remark. Unless noted, the call rests on the fitted dose curve. Potency means the concentration at half of the fitted maximal effect.

SMILES	RE007 growth inh	Pf growth 48h	Pf growth 96h	SARS PLpro yeast	NS1 function inh
CN(Cc1cnn(-c2ccccc2)c1)C(=O)C1CCC(=O)N(C2CC2)C1 (configuration not stated)	-14%	4%	1%	0%	0%
CC1CCN(c2c(NCc3ccc(C(=O)N(C)C4CCCCC4)cc3)c(=O)c2=O)CC1	7%	8.3µM*	-19%	0%	3%
Cc1ccc(C)c(OCC(=O)Nc2cc(NC(=O)COc3cc(C)ccc3C)cc(C(=O)O)c2)c1	-13%	15%	8.3µM*	1%	28%
Cc1cc(Nc2cccc(Cl)c2)nc(NCc2ccccc2)n1	5%	0.74µM*	0.47µM*	?	-26%
CC(=O)c1ccc(NC(=O)CSc2ccc3nnc(-c4ccccn4)n3n2)cc1	-11%	?	?	1%	8%
COc1ccccc1C(=O)Nc1ccc2oc(-c3ccc(F)cc3)nc2c1	-5%	5%	10µM*	-9%	-14%
COC(=O)CC(NS(=O)(=O)c1cccs1)c1ccccc1Cl (configuration not stated)	-9%	8%	-2%	9%	0%
COc1ncccc1C(=O)N1CCCC(N2CCN(c3cccc(Cl)c3)CC2)C1 (configuration not stated)	-3%	-29%	?	2%	-5%
c1ccc(Cn2nnc3c(NCC4CCCO4)ncnc32)cc1 (configuration not stated)	3%	42%	12µM*	2%	2%
CCn1c(SCC(=O)Nc2ccc3c(c2)OCCO3)nnc1-c1ccccn1	18%	0%	2.1µM*	-2%	-16%
COCc1cc(=O)[nH]c(Nc2nc3ccccc3o2)n1	-9%	?	-16%	1%	-36%
CC(C)COc1ccc(C(=O)Nc2scc(-c3ccc(Cl)cc3Cl)c2C(N)=O)cc1	16%	3.3µM*	?	-5%	22%
Cc1ccc(-n2nc3ccc(N)cc3n2)cc1C	?	0%	185%	-5%	?
COC(=O)[C@H](Cc1ccccc1)NC(=O)Cn1ccc(NC(=O)OCc2ccccc2)nc1=O	-8%	11%	28%	-8%	.
C=CC1CN2CCC1CC2C(OC(C)=O)c1ccnc2ccc(OC)cc12 (configuration not stated)	1%	0.37µM*	0.29µM*	0%	-9%
COc1ccccc1N(C(=O)c1snc(C(N)=O)c1N)C(C(=O)NCc1ccccc1)c1ccc(O)cc1 (configuration not stated)	18%	?	-20%	10%	18%
Cc1ccc2c(c1)C1CN(C)CCC1N2C(=O)c1cccc(S(=O)(=O)N2CC(C)CC(C)C2)c1 (configuration not stated)	15%	?	13µM*	-5%	.
CCN(CC)C(=O)Cn1cc(/C=C(\C#N)C(=O)N2CCN(c3ccccc3)CC2)c2ccccc21	12%	?	10µM*	2%	27%
CCCN1CCC(=O)N([C@H](CSc2ccc(OC)cc2)CC(C)C)CC1	-8%	?	?	0%	4%
CC(C)CCc1noc(CN2CCC(CCN3CCCC3=O)CC2)n1	2%	18%	13µM*	0%	-5%
Cc1csc2c(N3CCN(C(=O)Nc4ccc(OC(F)(F)F)cc4)CC3)ncnc12	48%	1.5µM*	?	-3%	-6%
CCOc1ccc(NS(=O)(=O)c2cc3c4c(c2)C(C)C(=O)N4CCC3)cc1 (configuration not stated)	2%	-24%	-3%	-2%	11%
CN(C)c1nc(=NCc2ccco2)ss1	.	?	2.6µM*	-2%	3%
CC(=O)Nc1cc(-c2ccncc2)cn2c(-c3ccccc3)cnc12	1%	.	.	.	.
CCc1c(C(=O)Nc2ccc(OC)c(Cl)c2)[nH]c(C)c1C(C)=O	-10%	12µM*	-6%	1%	-18%
SMILES	RE007 growth inh	Pf growth 48h	Pf growth 96h	SARS PLpro yeast	NS1 function inh
COc1ccc(C(=O)C(CN2CCOCC2)c2ccccc2)cc1F (configuration not stated)	?	7%	-21%	-38%	-235%
COC(=O)C1=C(c2cccc(OCc3ccccc3)c2)C[C@@H]2CC[C@H]1N2C(=O)NCc1ccccc1	3%	13µM*	?	4%	.
COc1ccc(N2C(=O)c3ccccc3NC(=O)C2C(=O)Nc2ccc3c(c2)OCCO3)cc1 (configuration not stated)	4%	.	.	.	.
C[N+](C)([O-])Cc1cc(-c2ccccc2)ccc1O	.	.	.	.	-2%
Cc1ccc(Nc2nc(N)nc(CN3CCN(Cc4ccc5c(c4)OCO5)CC3)n2)cc1Cl	4%	?	101%[5.75 µM]	7%	17%
COC(=O)C1CCN(C(=O)/C=C/c2ccc(OC)cc2)CC1	3%	166%	.	8%	3%
COc1ccc(Cl)cc1NC(=O)CN(C)CC(=O)Nc1cccc(S(=O)(=O)N2CCCC2)c1	-5%	?	3.3µM*	0%	.
CCc1cccc(NC(=O)CCCn2c(=O)[nH]c3ccsc3c2=O)c1	3%	-7%	2.9µM*	-2%	13%
O=C1CCC2(CCCC2)c2ccccc21	14%	.	.	.	.
CCCn1nc(C(=O)Nc2ccc(N3CCOCC3)cc2)c2ccccc2c1=O	2%	-13%	38%	-2%	.
CC1CCC2[C@@H](C)C(=O)OC3O[C@]4(C)CCC1C32OO4 (some centres not stated)	3%	.	.	.	.
O=[N+]([O-])c1ccc2nc(-c3ccccc3)cc(-c3ccccc3)c2c1	-12%	38%	55%	15%	10%
CC(C)(C)N1CC(c2nc3ccccc3n2CCOc2ccccc2)CC1=O (configuration not stated)	-21%	.	5.9µM*	0%	-26%
COc1ccc(NC(=O)Nc2ccc(C(=O)N3CCOCC3)cc2)cc1	0%	10%	?	-5%	0%
Cc1c(C)n2c(SCC(=O)Nc3ccc4c(c3)OCCO4)nnc2[nH]c1=O	5%	9.3µM*	?	4%	.
CCN(C(=O)c1cc2c(=O)n3cccc(C)c3nc2n1CCCOC)C1CCCCC1	15%	?	9.3µM*	-8%	-55%
CC(=O)c1ccc(NC(=O)N2CCN(c3cccc(Cl)c3)CC2)cc1	15%	4.7µM*	?	-22%	-93%
CCCNC(=O)c1ccccc1NS(=O)(=O)c1ccc2c(c1)OCCO2	-11%	9.3µM*	-16%	13%	-3%
CCOC(=O)c1c(CN2CCCCC2)n(C)c2cc(Br)c(O)cc12	11%	.	.	2%	-4%
CC(O)CNC(=O)c1ccc(-c2nn(C)c(=O)c3ccccc23)cc1 (configuration not stated)	-18%[3.69 µM]	.	7%	2%	2%
COc1ccccc1NC(=O)C(C)N(C)CC(=O)Nc1cccc2ccccc12 (configuration not stated)	-9%	.	.	4%	.
Cn1nc(-c2ccc(C(=O)Nc3cccc(Cl)c3)cc2)c2ccccc2c1=O	-7%	.	3.3µM*	0%	10%

Source: PubChem BioAssay (National Center for Advancing Translational Sciences (NCATS))
